The supplement of paper PMC6555819

Assays:
Assay in all cases: PBM binding z-score (relative to random genomic background probes); higher = stronger binding; sequences stand for … in GC…GCGATTGACAGCGTAGAATGAAGG
[1] = system: PPARg:RXRa DBDmut IVT, anti-RXR (DBD mutation: RXRa K156A/R161A, NR concentration 270 nM, RXRa partner concentration 90 nM)
In short: (§1)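 Ligand-free nuclear receptor dimers were bound for 1 h to custom Agilent 4×180K protein-binding microarrays. Detection used antibodies against each partner (one per run). Binding z-scores rest on regression-normalized fluorescence, with random background probes as the reference.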

[2] = system: PPARg:RXRa IVT, anti-PPARg (NR concentration 270 nM, RXRa partner concentration 90 nM)
In short: as §1

[3] = system: PPARg DBDmut:RXRa IVT, anti-PPARg (DBD mutation: PPARg1 K132A/R137A, NR concentration 270 nM, RXRa partner concentration 90 nM)
In short: as §1

[4] = system: PPARg DBDmut IVT, anti-PPARg (DBD mutation: PPARg1 K132A/R137A, NR concentration 270 nM)
In short: as §1

[5] = system: PPARg homodimer (NR concentration 180 nM)
In short: as §1

[6] = system: PXR:RXRa (NR concentration 270 nM, RXRa partner concentration 90 nM)
In short: as §1

[7] = system: PXR homodimer (NR concentration 270 nM)
In short: as §1

[8] = system: RARa:RXR (NR concentration 270 nM, RXRa partner concentration 90 nM)
In short: as §1

[9] = system: RARa homodimer (NR concentration 270 nM)
In short: as §1

[10] = system: RARb:RXRa (NR concentration 270 nM, RXRa partner concentration 90 nM)
In short: as §1

[11] = system: RARb homodimer (NR concentration 270 nM)
In short: as §1

[12] = system: RARg:RXRa (NR concentration 270 nM, RXRa partner concentration 90 nM)
In short: as §1

[13] = system: RARg homodimer (NR concentration 270 nM)
In short: as §1

[14] = system: RXRa DBDmut IVT, anti-RXR (DBD mutation: RXRa K156A/R161A, NR concentration 90 nM)
In short: as §1

[15] = system: RXRa homodimer (NR concentration 180 nM)
In short: as §1

[16] = system: THRa:RXRa (NR concentration 90 nM, RXRa partner concentration 90 nM)
In short: as §1

[17] = system: THRa homodimer (NR concentration 90 nM)
In short: as §1

[18] = system: VDR homodimer (NR concentration 270 nM)
In short: as §1

Row | Sequence | PBM binding z-score [1] | PBM binding z-score [2] | PBM binding z-score [3] | PBM binding z-score [4] | PBM binding z-score [5] | PBM binding z-score [6] | PBM binding z-score [7] | PBM binding z-score [8] | PBM binding z-score [9] | PBM binding z-score [10] | PBM binding z-score [11] | PBM binding z-score [12] | PBM binding z-score [13] | PBM binding z-score [14] | PBM binding z-score [15] | PBM binding z-score [16] | PBM binding z-score [17] | PBM binding z-score [18]
1 | TCTCCTAGGTCAACGATGGTCAGCTAATCTGCTA | 4.1 | 4.22 | 0.539 | 1.02 | 2.22 | 2.36 | -0.309 | 2.66 | 0.663 | 4.28 | 3.61 | 4.5 | 5.72 | 1.41 | 3.49 | 3.32 | 1.59 | 0.166
2 | CCGACTGGGGCAAAGGTTACCAGACTCAGTACGA | 4.51 | 5.88 | -0.692 | -1.09 | 0.726 | 2.48 | -0.264 | 3.64 | -0.558 | 2.66 | 2.19 | 3.65 | 1.61 | -0.175 | 3.93 | 1.73 | -0.362 | 0.000123
3 | AGACTGAGGTTACCAAAGATCAGGGAAACGCTTG | 0.451 | 1.01 | -0.133 | -0.273 | 0.133 | 1.42 | -0.0396 | 1.82 | -0.111 | 2.08 | 0.774 | 2 | 1.59 | 0.709 | 2.5 | 2.7 | 0.552 | 0.497
4 | AGACTGAGGTTATACGTAGATCAGGGAAGAAAGT | 0.425 | 0.435 | 0.201 | 0.0103 | 0.623 | 1.09 | 0.133 | 1.68 | 0.064 | 1.46 | 0.864 | 1.64 | 1.03 | 1.44 | 2.09 | 2.01 | 0.684 | 0.49
5 | CTTCAAAGTTCAACTAAGGTAACGTAAAGCACGC | 0.299 | 1.44 | 1.35 | 1.17 | 3.47 | 5.58 | 4.16 | 4.32 | 2.15 | 5.19 | 4.33 | 5.92 | 6.84 | 4.36 | 5.26 | 5.38 | 2.06 | 3.94
6 | CGAACTAGGTCATTCACAGGACAGTGAATAGTAA | 8.25 | 8.21 | 1.5 | 0.729 | 1.48 | 1.77 | 0.314 | 2.2 | 0.779 | 3.72 | 2.81 | 4.97 | 4.43 | 2.48 | 2.55 | 2.91 | 0.979 | 1.29
7 | CCTACTGGGCCATCAGGTAATTGATATCAACGTT | 4.07 | 4.05 | -0.379 | 0.313 | 0.173 | -0.337 | -0.167 | -0.328 | -0.0481 | 0.0726 | 0.184 | -0.0181 | 0.255 | -0.203 | -0.166 | 0.522 | 0.334 | -0.212
8 | CCGTCTGGGGCAAAGGTTACCATACTCAGTACGA | 3.2 | 5.43 | -0.238 | -0.231 | 1.64 | 2.45 | -0.428 | 4.24 | -0.0466 | 2.5 | 2.21 | 3.55 | 1.87 | 0.589 | 3.51 | 1.74 | -0.0764 | -0.106
9 | GCTATCAGTTGAAAGGGCAACCGAATGATTCTCG | 0.18 | 0.3 | -0.111 | -0.549 | 0.562 | 0.584 | -0.393 | 1.25 | -0.381 | 2.07 | 1.81 | 1.22 | 1.28 | 0.45 | 1.26 | 0.693 | -0.411 | -0.03
10 | TCATATAAGTAAAGGTGAAAGTCGAACGATATGA | 2.2 | 1.58 | 1.17 | 1.46 | 0.731 | 0.97 | 0.241 | 1.59 | 0.59 | 1.99 | 1.41 | 1.5 | 1.25 | 0.638 | 2.04 | 1.18 | -0.569 | -0.0399
11 | GGAACGAGGGCAAGTTGATAGCCGAGTTTGATGG | 3.6 | 2.74 | -0.528 | -0.707 | 0.106 | 0.822 | 0.247 | 0.442 | -0.485 | 2.88 | 1.56 | 1.84 | 2.12 | 2.37 | 0.956 | 1.22 | -0.266 | 1.92
12 | ACAAGTTGGTCAGCTGAGGTCACACACAATTCGG | 1.87 | 2.89 | 0.789 | 1.03 | 2.69 | 5.44 | 2 | 4.44 | 1.01 | 3.65 | 4.58 | 4.2 | 3.99 | 2.18 | 4.19 | 5.13 | 5.16 | 3.37
13 | GGAACGAGGGCAAGGTTGATAGCATCTGTCGACG | 3.31 | 3.93 | 0.295 | -0.611 | 0.79 | 0.705 | -0.0103 | 0.822 | 0.206 | 2.52 | 1.67 | 1.67 | 1.88 | 1.72 | 1.32 | 1.45 | 0.156 | 1.39
14 | TCTCAGAGGACACGAAAGGTCAGAGCTCGACATC | 1.77 | 1.57 | -0.124 | -0.022 | 3.62 | 4.28 | 0.423 | 4.62 | 1.56 | 4.44 | 4.95 | 5.29 | 6.24 | 1.46 | 4.47 | 3.77 | 0.917 | 0.991
15 | GGATCGAGGGCAAAGTTGATAGCATCTGTCGACG | 3.8 | 4.54 | 0.527 | 1.19 | 1.75 | 1.34 | 0.172 | 1.65 | -0.00886 | 2.61 | 1.47 | 2.12 | 1.7 | 2.4 | 2.08 | 1.39 | -0.165 | 1.94
